PMC4336329 (PLoS ONE, 2015)
About 2,200 (0.71%) of roughly 310,000 compounds showed an effect of 50% or more. The effect is printed as a negative number. The sample holds strong results, similar compounds and a random draw of the others, so the mix is not that of the screen.

target: human ether-à-go-go-related gene (hERG) potassium channel (human, UniProt Q12809); test: primary screen, population patch clamp on CHO cells stably expressing hERG; higher = less effect of the substance
Sequence (Q12809 whole entry, looked up): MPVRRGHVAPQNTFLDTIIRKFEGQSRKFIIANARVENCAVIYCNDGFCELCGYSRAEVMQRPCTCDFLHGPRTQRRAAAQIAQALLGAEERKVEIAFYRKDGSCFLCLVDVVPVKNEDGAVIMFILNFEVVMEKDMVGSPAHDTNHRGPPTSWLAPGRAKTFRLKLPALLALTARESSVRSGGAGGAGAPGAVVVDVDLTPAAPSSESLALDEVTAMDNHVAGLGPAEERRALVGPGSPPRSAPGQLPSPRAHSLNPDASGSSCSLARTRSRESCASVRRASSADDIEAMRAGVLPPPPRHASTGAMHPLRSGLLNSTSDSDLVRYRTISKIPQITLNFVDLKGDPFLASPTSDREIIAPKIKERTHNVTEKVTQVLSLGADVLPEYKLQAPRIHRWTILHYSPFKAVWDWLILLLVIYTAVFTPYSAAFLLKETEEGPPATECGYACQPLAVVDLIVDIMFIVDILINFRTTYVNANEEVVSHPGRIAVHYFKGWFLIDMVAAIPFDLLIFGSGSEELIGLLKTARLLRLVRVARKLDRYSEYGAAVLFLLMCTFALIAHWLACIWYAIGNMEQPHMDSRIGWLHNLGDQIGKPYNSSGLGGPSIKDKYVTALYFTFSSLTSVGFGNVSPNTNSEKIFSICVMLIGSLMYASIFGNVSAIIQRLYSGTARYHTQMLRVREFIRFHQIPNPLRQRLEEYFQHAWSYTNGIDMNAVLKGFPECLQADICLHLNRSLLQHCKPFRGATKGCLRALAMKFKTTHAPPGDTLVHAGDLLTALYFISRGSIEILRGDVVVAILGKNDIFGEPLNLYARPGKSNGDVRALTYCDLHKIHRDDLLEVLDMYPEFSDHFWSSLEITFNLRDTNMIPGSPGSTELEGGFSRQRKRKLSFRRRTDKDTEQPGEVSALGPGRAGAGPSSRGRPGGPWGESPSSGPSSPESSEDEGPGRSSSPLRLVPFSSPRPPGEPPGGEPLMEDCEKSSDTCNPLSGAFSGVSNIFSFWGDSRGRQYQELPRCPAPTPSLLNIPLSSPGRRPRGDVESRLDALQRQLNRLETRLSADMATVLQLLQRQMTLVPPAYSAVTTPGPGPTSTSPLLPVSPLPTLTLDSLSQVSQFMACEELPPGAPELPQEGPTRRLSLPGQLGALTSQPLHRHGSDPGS

Compound | hERG current change (%, negative = inhibition) at 1uM [%]
Cc1cc(/C([O-])=C(/C(=S)Nc2ccc(F)cc2)[n+]2ccccc2)c(C)n1-c1ccc(F)cc1 | -1.77
Cc1ccc(C(=O)N/C(=C\c2ccco2)C(=O)NCCN2CCOCC2)cc1 | 5.85
COc1ccc(CCN(C(=O)/C=C/C(=O)O)C2CC(=O)N(c3ccccc3)C2=O)cc1 (centres unmarked) | 8.45
CCOc1ccc(-c2cc(C)[n+](CCN(CC)CC)c(-c3ccc(OCC)cc3)c2)cc1.[O-][Cl+3]([O-])([O-])[O-] | -19.3
COCCCn1c(=NC(=O)c2ccccc2)c(C#N)cc2c(=O)n3cccc(C)c3nc21 | -49
COCC(C)N1CCC(n2nccc2NC(=O)c2ccccc2Cl)CC1 (centres unmarked) | -1.49
O=C(N/C(=C\c1ccc([N+](=O)[O-])cc1)C(=O)N1CCCCC1)c1ccco1 | -41.5
COc1cc(C(CCN2CCCC2)c2c(OC)cc(OC)c3ccc(=O)oc23)cc(OC)c1OC (centres unmarked) | -26.2
CCCn1c(SCC(=O)Nc2ccccc2OC)nnc1-c1ccco1 | -18.2
O=C(c1ccco1)N1CCN(C(=O)C2CC(c3ccccc3F)=NO2)CC1 (centres unmarked) | 3.75
OCC1(CCc2ccccc2)CCN(Cc2ccc3nsnc3c2)CC1 | -69.1
Cc1cc(NC(=O)c2ccc(Cl)cc2)n(-c2ccccc2)n1 | 13.6
CC1CCN(CCCCOc2ccccc2-c2ccccc2)CC1.O=C(O)C(=O)O | -74.9
Cc1ccc(F)cc1NC(=O)CN1CCN(Cc2ccccc2)CC1 | -16.8
Cc1ccc(S(=O)(=O)N2CCN(C(=O)CCC(=O)N3CCc4ccccc43)CC2)cc1 | 3.11
c1cc2c3c(cccc3c1)C(N1CCOCC1)=N2 | -0.83
C=CCn1c(SCC(=O)N2CCN(C(=O)c3ccco3)CC2)nc2sc(CC)cc2c1=O | -85.6
COc1cc(Nc2c3ccccc3nc3ccccc23)cc(OC)c1OC | -32.7
O=Cc1ccc(-n2nncc2-c2ccc([N+](=O)[O-])cc2)cc1 | -12.4
CCOc1ccc(/C(O)=C2/C(=O)C(=O)N(CCCN3CCOCC3)C2c2ccc(F)cc2)cc1C (centres unmarked) | 16.5
O=C(NCCCN1CCCC1)c1ccc(CSCc2cccc(Cl)c2)o1 | -30.4
CCN(CC1CCCN(CCc2cccc(F)c2)C1)C(=O)c1ccc(CSC)o1 (centres unmarked) | -52

Compound | hERG current change (%, negative = inhibition) at 1uM [%]
O=C(NCC1CCN(Cc2ccccc2Cl)CC1)Nc1ccccc1F | -6.32
CCc1cc2c(=O)c(-c3nc4ccccc4n3C)c(CCCC(=O)O)oc2cc1OC(=O)C(C)(C)C | 14.8
CCOc1ccc(-n2c(SCC(=O)Nc3nccs3)nnc2-c2ccoc2C)cc1 | -35.1
C=CCN1N=C(c2ccc(Cl)s2)CSC1=O | 22.3
Cc1cc2c(=O)n(Cc3ccco3)c(SCC(=O)NCc3ccco3)nc2s1 | -0.915
CCc1ccc(NC(=O)CSCc2nc(N)nc(Nc3ccccc3CC)n2)cc1 | 10.9
Cc1ccc2c(c1)NC(=O)C(CC(=O)NCCCN1CCCCC1)O2 (centres unmarked) | 6.37
CCCNC(=O)c1cc(S(=O)(=O)N2CCCCC2)ccc1N1CCOCC1 | -9.91
COc1ccc(/C=N/NC(=O)c2ccoc2C)cc1CN1CCN(c2ccc(F)cc2)CC1 | -19.3
Cn1nc(C(F)(F)F)cc1Oc1ncc(C(F)(F)F)cc1Cl | 12.5
O=C(CSc1nc2c(sc3ccccc32)c(=O)n1Cc1ccco1)NCC1CCCO1 (centres unmarked) | -0.521
O=C(CCc1nnc2ccc(N3CCCC3)nn12)Nc1cc(F)ccc1F | -9.58
CCCCN(C)C(=O)c1nc2ccccn2c1CN1CCN(c2ncccn2)CC1 | 6.17
Nc1cc(=O)[nH]c(SCC(=O)Nc2ccc(Cl)c(Cl)c2)n1 | 1.55
CC(C)(C)c1ccc(S(=O)(=O)N2CCC(c3nc4ccc(Cl)cc4[nH]3)CC2)cc1 | 7.6
Cc1cccc(C(=O)O/N=C(\N)CS(=O)(=O)c2ccccc2)c1 | 5.74
O=S(=O)(Nc1ccc(-c2ccc3nncn3n2)cc1)c1cccc(F)c1 | 14.1
O=C(c1ccc(C(F)(F)F)cc1)C1CCCN(C2CCSCC2)C1 (centres unmarked) | -64.4
COc1cc(CN2CCN(Cc3ccc([N+](=O)[O-])cc3)CC2)c([N+](=O)[O-])cc1OC.O=C(O)C(=O)O | -25.4
Cc1cc(C)nc(SCc2ccc(C(=O)N/N=C/c3cccc(O)c3O)cc2)n1 | 10.8
Cc1cccc(OCc2n(CC(=O)OC3CC(C)CCC3C(C)C)c3ccccc3[n+]2C)c1.[Cl-] (centres unmarked) | -12.2
CCCCCCCCCCOC(=O)Cn1c(COc2ccccc2)[n+](C)c2ccccc21.[Cl-] | -46.5

Compound | hERG current change (%, negative = inhibition) at 1uM [%]
Cc1cccn2c(=O)c3cc(C(=O)NC4CCCCCC4)sc3nc12 | 15.1
Cl.c1ccc(C(OCCN2CCNCC2)c2ccccc2)cc1 | 4.05
O=C(NC1CCCN(Cc2ccc(Cl)cc2)C1)c1cccc(F)c1 (centres unmarked) | -18.6
COc1cnn(Cc2ccccc2)c(=O)c1SCc1ccccc1 | -2
CCCCNC(=O)C1CCCN1C(=O)Nc1ccccc1 (centres unmarked) | 0.208
O=C(C1CCCN1S(=O)(=O)c1cccc2nsnc12)N1CCN(c2ccc(F)cc2)CC1 (centres unmarked) | -54.1
COc1ccccc1CN1CCC(n2nccc2NC(=O)c2ccccc2Cl)CC1 | -47.2
O=C(CSc1ccc2nnc(-c3ccccc3)n2n1)NCc1ccc2c(c1)OCO2 | -71
CCOC(=O)N1CCC(N2CCN(c3cc(C)ccc3C)CC2)CC1 | -32.2
N=c1c(C(=O)NCC2CCCO2)cc2c(=O)n3ccccc3nc2n1C1CCCCC1 (centres unmarked) | -79.2
Nc1nc(CN2CCN(c3ccccc3)CC2)nc(Nc2ccc(Cl)cc2)n1 | -44.8
CCN(CC)CCCN(C(C)=O)c1nc(-c2cc(OC)ccc2OC)cs1.Cl | -51
CCOC(=O)C1CCN(C(=O)CCS(=O)(=O)c2ccc3c(c2)n(C)c(=O)c(=O)n3C)CC1 | 10.2
Cc1coc2cc3oc(=O)c(CC(=O)N4C[C@H]5C[C@@H](C4)c4cccc(=O)n4C5)c(C)c3cc12 | 4
COCCCNC(=O)c1cc2c(=O)n3cccc(C)c3nc2n(C(C)C)c1=N | -46.1
COc1cccc(-c2nc(CS(=O)(=O)CC(=O)NCCC(C)C)c(C)o2)c1 | 14.4
COc1cccc(CC2(CO)CCCN(Cc3cn[nH]c3-c3ccc(F)cc3)C2)c1 (centres unmarked) | 6.39
O=C(Nc1ccccc1)N(C1=NCCCCS1)c1cccc2ccccc12 | 5.62
COc1ccccc1/C=C/CN1CCC(CO)(Cc2ccccc2)CC1 | 0.366
Cc1cc(Cl)c2oc(C(=O)N3CCN(c4ccncc4)CC3)c(C)c2c1 | -83.6
COc1ccccc1CNC(=O)CN1CCC(NC(=O)c2ccccc2F)CC1.Cl | 1.06
COCc1cc(=O)[nH]c(Nc2nc(C)c3ccccc3n2)n1 | 6.35

Compound | hERG current change (%, negative = inhibition) at 1uM [%]
O=C(NCCc1ccc2c(c1)OCCO2)c1cc2ccccc2o1 | -16.6
COc1cccc(CCN2CCC(CNS(=O)(=O)c3cc(-c4cc(C)no4)ccc3OC)CC2)c1 | -66.3
CCOC(=O)c1c(-c2ccc(C)cc2C)csc1NC(=O)CSc1nnnn1C | -3.8
NC(=O)NCc1ccc(F)cc1 | 4.8
O=C(CCNS(=O)(=O)c1cccc2nsnc12)Nc1ccc2c(c1)OCCO2 | 12
CCOc1ccc(OCC(=O)Nc2ccc(OC)cc2[N+](=O)[O-])cc1 | 8.89
CC1CCCCN1Cc1nc2c(c(=O)n(C)c(=O)n2C)n1Cc1c(F)cccc1Cl (centres unmarked) | 11.4
O=C(Cc1ccccc1)N1CCN(C/C=C/c2ccccc2)CC1 | -6.02
CCN1CCN(c2ccc(NC(=O)c3cccc(F)c3)cc2Cl)CC1 | -8.27
CC(C)Cn1c(SCC(=O)N(C)C2CCS(=O)(=O)C2)nc2cc(Cl)ccc2c1=O (centres unmarked) | 4.62
Cc1cc(C(C)(C)CC(C)(C)C)ccc1OCCOCC[N+](C)(C)Cc1ccccc1.[Cl-] | -62
O=C(CCCN1CCC(NC(=O)c2ccccc2)CC1)c1ccc(Cl)cc1 | -59.5
Cc1ccccc1CSc1ccc2nnc(-c3ccccn3)n2n1 | -50.9
CC1(C(=O)N2CCN(c3ccc([N+](=O)[O-])cc3)CC2)CC1(Cl)Cl (centres unmarked) | -64.3
Cc1ccc(C(=O)c2cc(Br)ccc2N)cc1 | 12.5
O=[N+]([O-])c1ccc(CN2CCOCCOCCOCC2)cc1 | -20.5
CN(C)c1ccc(NC(=O)CN2CCN(c3ccc(F)cc3)CC2)cc1 | -3.53
Cc1ccc2nc(N/N=C/c3ccco3)cc(C)c2c1 | -62.9
CC(=O)c1ccc(OCC(O)CN2CCN(c3ccc(F)cc3)CC2)cc1.Cl (centres unmarked) | -64.9
COc1ccc(S(=O)(=O)N2CCC(C(=O)NCCc3ccccc3)CC2)cc1 | 9.96
